GBA activity: Glucocerebrosidase; Lysosomal acid glucosylceramidase (Homo sapiens), P04062; purified enzyme, resorufin glucoside fluorescence (screen aimed at inhibitors), 20 min; Potency, µM; 48,000 tested, 1.1% active; AID 360, 2006; in the data active means potency below about 15 µM; inconclusive means mostly about 16 µM to 33 µM;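 further: the screen sought inhibitors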
Target sequence (P04062 whole entry, looked up): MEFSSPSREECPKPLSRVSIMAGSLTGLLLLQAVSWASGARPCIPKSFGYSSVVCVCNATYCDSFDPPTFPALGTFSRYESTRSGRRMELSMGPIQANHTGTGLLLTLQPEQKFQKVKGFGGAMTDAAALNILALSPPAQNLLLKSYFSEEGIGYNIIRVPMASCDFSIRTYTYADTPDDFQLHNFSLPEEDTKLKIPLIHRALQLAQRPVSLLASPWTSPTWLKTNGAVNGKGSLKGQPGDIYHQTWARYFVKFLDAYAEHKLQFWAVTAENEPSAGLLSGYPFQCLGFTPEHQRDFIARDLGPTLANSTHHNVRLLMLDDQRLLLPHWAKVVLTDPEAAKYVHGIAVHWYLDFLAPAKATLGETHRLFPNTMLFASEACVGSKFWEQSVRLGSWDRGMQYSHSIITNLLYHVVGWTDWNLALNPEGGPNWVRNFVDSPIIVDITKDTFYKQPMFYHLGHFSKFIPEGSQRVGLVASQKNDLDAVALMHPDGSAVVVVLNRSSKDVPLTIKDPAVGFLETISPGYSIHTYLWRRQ
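Normal human glucocerebrosidase (0.2 nM final) was assayed with resorufin β-D-glucopyranoside (30 uM final) in 50mM citric acid/KH2PO4, 10mM sodium taurocholate, 0.01% tween-20, pH 5.9. Compounds were titrated; fluorescence (Ex 548, Em 600) read after 20 min at RT.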
TSHR ag: qHTS Assay for Agonists of the Thyroid Stimulating Hormone Receptor; Thyrotropin receptor (Homo sapiens), P16473; HEK293-CNG-TSHR cells (CNG channel as cAMP sensor), membrane potential dye, cAMP; Potency, µM (top dose mostly 57.1 µM), inactives show at the highest dose activation, most hits filed as activators; 73,000 tested, 0.48% active; AID 926, 2007; active means well fitted activation curve with a large enough effect in the main read-out, with a control signal flat, not every such curve was filed as active; inconclusive means small, poorly fitted or top-dose-only effect, or a change in a side signal; inactive means no such curve, though single readings can be large or run the other way; % of control where 0% means no effect;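 further: the control signal comes from parental cells without the receptor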
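cAMP rise detected as CNG-channel membrane depolarization by fluorescent dye (emission 590 nm), 30 min after compound, following 60 min dye loading containing 100 uM RO 20-1724 at room temperature. Cells: TSHR/CNG HEK 293, with parental CNG HEK 293 as control.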
PK Bst: Pyruvate Kinase. purified pyruvate kinase, luminescence ATP production; ribose 5-phosphate activator present at AC10. Potency, µM. 51,000 tested, 1.2% active. AID 361, 2006; in the data active means potency below about 11 µM; inconclusive means mostly about 12 µM to 25 µM;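 the screen sought inhibitors and activators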;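 further: scaled between full activation by ribose 5 phosphate and full inhibition by luteolin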
FLuc inh: qHTS Assay for Inhibitors of Firefly Luciferase; Luciferin 4-monooxygenase (Photinus pyralis), P08659; purified firefly luciferase, luminescence, 8 min; Potency, µM (highest dose often 57.1 µM), for the others: at the highest dose activity change, negative = inhibition, actives largely listed as inhibitors; 72,000 tested, 2.2% active; AID 411, 2009; further: on the % scale 0 is the no-effect control and ±100 the full control effect; nearly all actives have a fitted effect of over 40% in size
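Substrate buffer containing 10 uM ATP (pH 7.2 imidazole, Mg2+, KCl, detergent, BSA) is dispensed, compound pinned in, then luciferase/luciferin detector mix added. After 8 min at ambient temperature, light output is measured.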
HEK293 cAMP cs: qHTS Assay for Agonists of the Thyroid Stimulating Hormone Receptor: Activators of Intracellular cAMP Concentrations in Parental HEK 293; parental HEK293 CNG cAMP sensor, membrane potential fluorescence; Potency, µM (highest dose often 57.1 µM), inactives show at the top dose activation, most hits filed as activators; 73,000 tested, 2.5% active; AID 938, 2007; further: % of control where 0% means no effect; nearly all actives have a fitted effect of over 55% in size
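Parental HEK 293 cells stably expressing a cAMP-gated CNG channel were loaded with membrane potential dye containing 100 uM RO 20-1724 for 60 min. Compound added for 30 min; depolarization read as fluorescence intensity at 590 nm.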
ERK AVP inh: qHTS Assay for Inhibitors of the ERK Signaling Pathway using a Homogeneous Screening Assay | HEK293-V1b, vasopressin-stimulated pERK AlphaScreen | 72,000 tested, 0.99% active | Potency, µM (highest dose often 57.5 µM), inactives show top-dose activity, negative = inhibition, usual class: inhibitors; further: on the % scale 0 is the no-effect control and ±100 the full control effect; nearly all actives have a fitted effect of over 55% in size
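HEK293 cells stably expressing V1b receptor, preincubated 30 min at 37 °C with compound, then stimulated 5 min with 25 nM vasopressin. Phospho-ERK by AlphaScreen SureFire after 5 h RT; normalized to DMSO and vasopressin; AC50 by Hill fit.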
* hit, by the source's call; [ ] = dose if it differs, or a comment. Shown are actives, neighbours in structure and some others; about 6.1% of the full set was active somewhere. Unless noted, the call rests on the fitted dose curve; in most records, active means well fitted curve in the direction sought with a large enough effect; inconclusive means small, poorly fitted or top-dose-only effect, or another doubt; inactive means no such curve, though single readings can be large; an effect the other way counts as inactive or inconclusive. Potency means the concentration at half of the fitted maximal effect.

Results for CCOC(=O)N/C(N)=N/c1nc2ccccc2s1 ?
TSHR ag: 8%[11.4 µM]; FLuc inh: 13µM*; HEK293 cAMP cs: 23%[11.4 µM]; ERK AVP inh: inconclusive

Results for Cc1c(Cl)c(S(N)(=O)=O)cc2c1=NC=NS=2(=O)O ?
TSHR ag: 2%[11.4 µM]; FLuc inh: -1%[11.4 µM]; HEK293 cAMP cs: 11%[11.4 µM]; ERK AVP inh: 4%[11.5 µM]

How did CCN(CC)c1ccc(NC(=O)c2ccccc2F)cc1 do in these assays?
GBA activity: >77; TSHR ag: 9%; PK Bst: inactive; FLuc inh: 16µM*; HEK293 cAMP cs: 19%; ERK AVP inh: -25%

Results for Cc1ccc(N2C(=O)c3ccc(N)cc3C2=O)cc1 ?
GBA activity: >77; TSHR ag: inconclusive; FLuc inh: 16µM*; HEK293 cAMP cs: -31%; ERK AVP inh: 26%

What do the screens show for `N[C@H](Cc1ccc(O)c(I)c1)C(=O)O`?
TSHR ag: -1%; FLuc inh: -7%; HEK293 cAMP cs: 2%

How did CCNc1nc(Oc2ccc(C(=O)OCC)cc2)nc(SC)n1 do in these assays?
TSHR ag: inconclusive; FLuc inh: 1%; HEK293 cAMP cs: inconclusive; ERK AVP inh: 6%

Results for N#Cc1ccc2ccn(CC(=O)NC3CCCCC3)c2c1 ?
GBA activity: >77; TSHR ag: inconclusive; PK Bst: >57; FLuc inh: 2%; HEK293 cAMP cs: 16µM*; ERK AVP inh: 1%

What do the screens show for `N#CCCn1c(=O)c(-c2cccs2)nc2cnc(Nc3ccccc3)nc21`?
TSHR ag: -5%; FLuc inh: 0%[11.4 µM]; HEK293 cAMP cs: -8%; ERK AVP inh: 0%

What do the screens show for `CC(CCc1ccccc1)NC(=O)C1CCCN(C(=O)c2cc3sccc3n2C)C1` (stereo not given)?
TSHR ag: inconclusive; PK Bst: >57; FLuc inh: 1%; HEK293 cAMP cs: inconclusive; ERK AVP inh: 25µM*

Results for COc1ccc(CNc2ncnc3ccc(-c4ccoc4)cc23)c(OC)c1 ?
TSHR ag: inconclusive; FLuc inh: 0%[2.29 µM]; HEK293 cAMP cs: inconclusive; ERK AVP inh: inconclusive

How did Cc1cc(C(=O)CSc2nncs2)c(C)n1-c1ccc2c(c1)OCO2 do in these assays?
GBA activity: >77; TSHR ag: inconclusive; PK Bst: >57; FLuc inh: -12%; HEK293 cAMP cs: inconclusive; ERK AVP inh: 32µM*

How did N=C(N)SCc1cccc2c(=O)cc(-c3ccccc3)oc12 do in these assays?
TSHR ag: 2%[11.4 µM]; FLuc inh: 3%[11.4 µM]; HEK293 cAMP cs: 1%[11.4 µM]; ERK AVP inh: 2%[11.5 µM]

How did CCN(C(=O)c1ccc(C(C)(C)C)cc1)c1nnc(Cn2nnc3ccccc32)s1 do in these assays?
TSHR ag: inconclusive; PK Bst: >57; FLuc inh: 3%; HEK293 cAMP cs: 25µM*; ERK AVP inh: inconclusive

Results for O=C(Nc1cnccn1)c1ccncc1 ?
GBA activity: >77; TSHR ag: 21%; PK Bst: inactive; FLuc inh: -2%; HEK293 cAMP cs: 14%; ERK AVP inh: -24%

Results for COc1ccc2oc(=O)c(NC(=O)C3CCCCC3)cc2c1 ?
GBA activity: 5.2*; TSHR ag: 7%; PK Bst: >57; FLuc inh: 3%; HEK293 cAMP cs: 18%; ERK AVP inh: 14%

How did CC(C)(C)c1ccc(O)c(CN(Cc2cc(C(C)(C)C)ccc2O)C2CCCCC2)c1 do in these assays?
TSHR ag: 18%[11.4 µM]; FLuc inh: 5%[11.4 µM]; HEK293 cAMP cs: 22%[11.4 µM]; ERK AVP inh: 17%[11.5 µM]

Assay outcomes (PubChem)
